# Hits are enriched below; roughly 3.6% of the tested compounds scored in any of these assays.
# PHOSPHO1 block: PubChem AID 1565 | inhibition, % at 13.3 µM | hit rate 1.1% among 290,000 | Phosphoethanolamine/phosphocholine phosphatase (Homo sapiens), Q8TCT1 | recombinant PHOSPHO1, absorbance phosphatase assay; in the data active means inhibition above about 60%
# Wnt bcat act: Wnt/beta-catenin pathway activators, primary screen, cell-based, plate reader, single point. Wnt/beta-catenin reporter cell assay, activator. activation, % at 9.35 µM. hit rate 1.2% among 300,000. AID 743398, 2014; in the data active means activation above about 30%, passing the limit was not always enough;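 further: 0% = neutral control wells and 100% = positive control wells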
# MITF TRPM1 HTS: activators of MITF-driven TRPM1 promoter reporter, primary screen, cell-based, SK-MEL-5, luciferase, single point. hit rate 0.75% among 300,000. activation, % at 12.5 µM. AID 588334, 2011. SK-MEL-5 TRPM1-promoter luciferase, 24 h; % of positive control, neutral wells = 0;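 active means mean activation of at least 80% with every replicate also reaching 80%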;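 further: 0% = neutral control wells and 100% = parthenolide positive control wells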
# A3G deaminase: APOBEC3G DNA deaminase inhibitors, primary screen, biochemical, fluorescence, single-stranded DNA substrate, uHTS. DNA dC->dU-editing enzyme APOBEC-3G (Homo sapiens), Q9HC16. recombinant A3G, ssDNA deamination FAM/TAMRA fluorescence. inhibition, % at 20 µM. hit rate 0.28% among 330,000. AID 493012, 2011;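 active means inhibition of at least 40% at 20 µM, with no more than 30% in the related APOBEC3A deaminase screen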;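 further: plate controls were DMSO wells with A3G for no effect and wells lacking A3G enzyme for full effect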
# Target sequence (Q9HC16 whole entry, looked up): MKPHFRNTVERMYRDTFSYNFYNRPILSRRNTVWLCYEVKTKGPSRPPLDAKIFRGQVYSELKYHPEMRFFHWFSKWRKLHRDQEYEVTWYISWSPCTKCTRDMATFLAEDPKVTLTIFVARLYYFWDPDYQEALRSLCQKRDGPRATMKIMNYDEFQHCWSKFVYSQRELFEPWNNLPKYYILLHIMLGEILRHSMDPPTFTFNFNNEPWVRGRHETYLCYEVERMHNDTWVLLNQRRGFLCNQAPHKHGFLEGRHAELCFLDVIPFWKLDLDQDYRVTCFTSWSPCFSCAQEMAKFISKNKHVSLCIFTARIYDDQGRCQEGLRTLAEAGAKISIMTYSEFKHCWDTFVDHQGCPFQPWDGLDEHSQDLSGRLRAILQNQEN
# A3A deaminase: APOBEC3A ssDNA deaminase inhibitors, primary screen, selectivity assay for APOBEC3G inhibitor project, biochemical, FAM/TAMRA oligo cleavage fluorescence; DNA dC->dU-editing enzyme APOBEC-3A (Homo sapiens), P31941; recombinant A3A, FAM/TAMRA ssDNA deamination fluorescence; inhibition, % at 20 µM; hit rate 0.41% among 330,000; AID 493011, 2011;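 active means at least 40% inhibition at 20 µM here, with at most 30% in a related deaminase screen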;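 further: plate controls were A3A with DMSO for no effect and wells lacking A3A enzyme for full effect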
# esBAF inh: Bmi1 luciferase reporter increase in mESCs, primary screen, esBAF inhibitor project, mouse ES cells, Bmi1 luciferase knock-in, single point | 24 h; 100% = twice the neutral-well signal | reporter increase, % at 12.5 µM | hit rate 2% among 350,000 | AID 602393, 2012; in the data active means activation above about 40%;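 further: 0% = median of the plate's neutral control wells and 100% = double that signal; a rise in the Bmi1 reporter signal indicates esBAF inhibition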
# A3A conf: APOBEC3A deaminase inhibitors, retest, confirmation, selectivity assay for APOBEC3G inhibitor project, biochemical, single concentration, fluorescence readout; shares compounds with A3A deaminase; recombinant A3A, ssDNA deaminase UDG fluorescence assay; inhibition, % at 20 µM; hit rate 63% among 1,400; AID 493151, 2011;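 active means inhibition reaching a set limit, 80% of the first screen's cutoff, at 20 µM in any replicate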;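 further: plate controls were DMSO wells with A3A for no effect and wells lacking A3A enzyme for full effect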
# UDG ctr A3A: E. coli UDG inhibitors, confirmation, counter-screen for APOBEC3A inhibitor project, biochemical, single concentration, fluorescence, FAM/TAMRA oligo | 1,000 tested, under 10 active | shares compounds with A3A deaminase | UDG counterscreen, FAM/TAMRA uracil oligo fluorescence | inhibition, % at 20 µM; call rule not given here
# * marks the source's active call; other numbers are inactive results; nt = not tested or not shown.
SMILES,PHOSPHO1 block,Wnt bcat act,MITF TRPM1 HTS,A3G deaminase,A3A deaminase,esBAF inh,A3A conf,UDG ctr A3A
CCN(CC)S(=O)(=O)c1cccc(C(=O)Nc2ccc(S(=O)(=O)NC3=NCCCCC3)cc2)c1,nt,-2.7,-16.0,3.2,55.1*,nt,7.4,nt
CCN1C(=NCc2cc(OC)c(OC)c(OC)c2)N[C@@H](c2ccccc2)[C@H](C(=O)OC)[C@H]1C,-125.7,nt,nt,28.5,75.1*,nt,47.3*,nt
COC(=O)c1c(Sc2ccccc2)c2ccccc2n1C,nt,-1.9,-3.3,11.2,58.3*,-4.0,81.7*,1.7
Cc1ccc(NC(=O)CN(c2ccccc2F)S(C)(=O)=O)cc1,-14.6,nt,21.9,3.2,51.7*,nt,-2.3,nt
Cc1noc(C)c1NC(=O)Nc1ccc2c(c1)CC(=O)N([C@H](C)CO)C[C@@H](C)[C@@H](CN(C)Cc1ccc3c(c1)OCO3)O2,nt,nt,nt,nt,nt,2.1,nt,nt
CCCCn1c(N)c(N(CC(C)C)C(=O)COC(=O)c2ccccc2NCCO)c(=O)[nH]c1=O,nt,2.8,-14.6,8.0,41.5*,5.4,16.7,nt
C[C@@H]1CCCCO[C@H](CN(C)Cc2ccccc2)[C@@H](C)CN([C@@H](C)CO)C(=O)c2cc(NC(=O)Cc3ccccc3)ccc2O1,nt,nt,nt,nt,nt,-2.3,nt,nt
O=c1[nH]c(N/N=C/c2cc3c(cc2[N+](=O)[O-])OCO3)nc2ccccc12,-97.6,-2.7,15.5,16.1,43.8*,20.9,70.8*,-4.1
N#C[C@H]1[C@@H](c2ccc(C3=CCCC3)cc2)[C@H](CO)N1C(=O)NC1CCCC1,nt,nt,nt,nt,nt,1.1,nt,nt
Cc1ccccc1NC(=O)NNC(=O)CCc1ccccc1,36.4,0.4,-3.8,0.4,40.5*,nt,-1.5,nt
COc1cccc(S(=O)(=O)N2C[C@@H](O)COC[C@H]3O[C@H](CC(=O)NCCCN4CCOCC4)CC[C@@H]32)c1,nt,nt,nt,nt,nt,-2.5,nt,nt
CCCn1nc2cc(C(=O)NCCc3ccc(C)cc3)ccc2c1OCC,30.5,-1.5,-10.1,-8.0,0.1,-2.3,nt,nt
O=C(C[C@H]1CC[C@H]2NC[C@H](O)COC[C@@H]2O1)NCc1ccc(Oc2ccccc2)cc1,nt,nt,nt,nt,nt,-6.6,nt,nt
CC(C)C[C@H](NC(=O)c1ccccn1)C(=O)N1CCC[C@H]1C(=O)NCc1ccccc1,nt,1.2,nt,nt,nt,nt,nt,nt
COc1cccc(-c2ccc3c(c2)O[C@@H](CN(C)C(=O)c2ccccc2F)[C@@H](C)CN([C@H](C)CO)S3(=O)=O)c1,nt,nt,nt,nt,nt,-1.1,nt,nt
C[C@@H]1CN([C@@H](C)CO)C(=O)c2cc(NC(=O)Nc3ccc(F)cc3)ccc2O[C@@H](C)CCCCO[C@@H]1CN(C)Cc1ccc(C(=O)O)cc1,nt,nt,nt,nt,nt,-1.3,nt,nt
N#C/C(=C/c1ccc(N2CCCCCC2)o1)c1ccc(Cl)cc1,-11.5,nt,16.9,6.3,-7.0,1.0,nt,nt
CCc1noc(C)c1C(=O)NNC(=O)c1cc(OC)c(OC)c(OC)c1,nt,2.2,5.6,8.9,62.1*,4.0,53.5*,-1.3
CC(=O)c1c(C)cc(C)c(CSc2ccccn2)c1C,nt,0.6,4.0,15.1,58.7*,13.4,57.5*,1.3
CCCN1C(=O)CC(Sc2ncccc2C(=O)O)C1=O (stereo not drawn),36.8,-7.3,-19.8,-5.2,-7.1,-5.6,nt,nt
Oc1ccc(Nc2nc3ccccc3nc2Nc2ccc(O)cc2)cc1,99.8*,nt,nt,-7.1,41.9*,12.1,42.9*,0.6
O=C(c1ccccn1)N1C[C@@H]2[C@H](c3ccccc31)[C@@H](CO)N2C(=O)C1CCOCC1,nt,nt,nt,nt,nt,2.0,nt,nt

# Assay outcomes: PubChem, several laboratories
